test system: DRIVER-selected RNA biosensor (aptazyme) pool; assay: maximum fold change of ribozyme cleavage across biosensor pool versus no-compound control; higher = stronger biosensor response (ligand inhibits cleavage); conditions: 10 µM
Outline: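 Fold change of cleavage, the ratio of cleaved:uncleaved read fractions versus a no-compound condition corrected with reference sequences, is given as the maximum over all biosensors. It was measured by CleaveSeq on a pool of 1,730 array-resynthesized ribozyme biosensors transcribed by T7 with 9 mM rNTPs for 15–30 min at 37°C in the presence of one compound at 10 µM final, added from a 10x DMSO stock. After reverse transcription at 50°C, cleaved and uncleaved products were PCR-barcoded and counted by Illumina sequencing.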

Row | Structure (SMILES) | maximum fold change
1 | COc1ccc(-c2cc(-c3nc4c5c(ncn4n3)CCC5)n[nH]2)cc1 | 1.38
2 | CCOC(=O)c1cnc2c(C)cc(Cl)cc2c1NCCCO | 9.37
3 | Cc1cc(C)c(Cn2c(C)c(CNCc3cccc(Cl)c3)c(C(=O)O)c2C)c(C)c1 | 1.74
4 | O=C1Nc2cc(C(=O)N3CCN(c4ccco4)CC3)ccc2N/C1=C\C(=O)c1ccc(Cl)cc1 | 5.38
5 | Cc1ccc(C(=O)N(Cc2ccccc2F)C2CCS(=O)(=O)C2)cc1 (stereo not given) | 2.6
6 | COc1ccc(/C=C2N=C(c3ccc(Cl)c(Cl)c3)OC2=O)cc1 | 2.84
7 | COc1ccc(CCNC(=O)c2nnc(Cc3ccc(Cl)cc3Cl)o2)cc1OC | 2.09
8 | CC(C)c1ccc(C2c3c(-c4ccccc4O)n[nH]c3C(=O)N2CCCO)cc1 (stereo not given) | 2.85
9 | COc1ccc(C(=O)Cc2cc3cccc(OC)c3oc2=O)cc1 | 1.82
10 | O=C(NC1(C(F)(F)F)N=C(c2ccccc2)N(C2CCCCC2)C1=O)c1ccco1 (stereo not given) | 2.01
11 | COc1ccc(OC)c(/C=C2/N=C(c3ccc(OC)c(Br)c3)OC2=O)c1 | 2.65
12 | CCCOc1ccc(C2c3c(oc4ccccc4c3=O)C(=O)N2c2nccs2)cc1 (stereo not given) | 8.73
13 | COc1ccccc1/C=C1N=C(c2ccc(Br)cc2)OC1=O | 2.7
14 | COc1ccc(OC)c(C2C3=C(CC(C)(C)CC3=O)OC3=C2C(=O)CC(C)(C)C3)c1 | 2.36
15 | Cc1ccc(-c2nc(CS(=O)(=O)CC(=O)NCCCN(C)Cc3ccccc3)c(C)o2)cc1 | 3.58
16 | COc1ccc(-c2cc3c(=O)n(CC(=O)NCc4ccccn4)ncn3n2)cc1 | 3.51
17 | CCOC(=O)c1c(C)c(-c2ccccc2)n(CC(=O)NCCN(C)C)c1C | 2.04
18 | CCOC(=O)C1=C(C)NC(=S)NC1c1ccc(O)c(OC)c1 (stereo not given) | 3.37
19 | COc1ccc(C(=O)Cn2c3ccccc3n3nc(-c4ccccc4)nc23)cc1OC | 4.22
20 | COc1ccc(C2=NN(CCC(=O)N3CCCCC3)C(=O)CC2)cc1 | 4.11
21 | Cc1ccc2nc(/C(C#N)=C\c3ccc[nH]3)[nH]c2c1 | 4.98
22 | C=C(C)Cn1c(NCCCN2CCOCC2)nc2c1c(=O)[nH]c(=O)n2C | 2.3
23 | Cc1c(C(=O)NCc2ccccc2Cl)oc2c1-c1[nH]ncc1CC2 | 2.79
24 | Cc1oc2ncn3c(C)nnc3c2c1C(=O)NC1CC1 | 2.62
25 | COc1cc(C(=O)N(Cc2ccccc2F)C2CCS(=O)(=O)C2)cc(OC)c1OC (stereo not given) | 2.18
26 | CCN1CCN(CCCNC(=O)c2ccc3c(c2)NC(=O)/C(=C/C(=O)c2ccc(OC)cc2)N3)CC1 | 8.68
27 | COc1ccccc1/C=C1N=C(c2ccc(Cl)c(Cl)c2)OC1=O | 3.36
28 | CC1CCN(S(=O)(=O)c2ccc3c(ccn3CC(=O)NCc3ccc(OC(C)C)cc3)c2)CC1 | 2.62
29 | Cc1cc(NC(=O)CSc2nc3ncccc3c(=O)n2CCc2ccccc2)[nH]n1 | 3.45
30 | COc1ccc(S(=O)Cc2ccc(C(=O)NC3CC3)o2)cc1 (stereo not given) | 2.4

From the supplement of paper PMC9477273
